Measurements: PubChem BioAssay AID1569 (National Center for Advancing Translational Sciences (NCATS), 2009)
Records with an inconclusive call do not appear. Calls of active or inactive are those of the source. The call rests on the fitted dose curve; in most records, active means well fitted inhibition curve with a large enough effect; inconclusive means small, poorly fitted or top-dose-only effect, or effect the other way, or another doubt; inactive means no such curve, though single readings can be large or run the other way.

Test: Confirmation Concentration-Response Assay for lipid storage modulators; further: nearly all actives have a fitted effect of over 80% in size
Conditions: Drosophila S3 cells, lipid droplet BODIPY/CellTracker ratio, 18-24 h; series mostly up to 46.1 µM; activity change, negative = inhibition: at the top concentration
Excerpt: NIH Molecular Libraries Probe Production Centers Network [MLPCN] NIH Chemical Genomics Center [NCGC] MLPCN Grant: 1 R03 MH085686-01 Assay Submitter (PI): Beller, Mathias; Max-Planck-Institut fur Biophysikalische Chemie NCGC Assay Overview: Storing lipids as a reservoir for energy or the anabolism of elementary metabolites is a common feature of probably all cells and is conserved from bacteria to humans. The universal cellular lipid storage organelle is the so-called lipid storage droplet (LD). Although ubiquitous, LDs share a simple structure composed of a hydrophobic core that harbors the storage lipids, which is shielded by a droplet-specific phospholipid monolayer to which proteins are attached. The current model of LD biogenesis involves an incorporation of the lipid core into the membrane leaflets of the endoplasmic reticulum (ER) followed by a subsequent budding-like maturation of a LD, which ultimately pinches off. Once released, LD volume can increase by localized lipogenesis or fusion of existing droplets. Storage lipids are re-mobilized enzymatically by lipase activity. Lipase regulation in the adipocyte is heavily studied and involves multiple components including catecholamine signaling, the LD-associated proteins Perilipin and comparative gene identification-58 (CGI-58) and at least two lipases named hormone sensitive lipase (HSL) and adipocyte triglyceride lipase (ATGL). LD regulation outside of the adipocyte is poorly understood and only few components are known. However, there is an urgent need to learn more about ectopic fat depots as mislocalized storage of lipids, for example in the liver or muscle, is an eminent health problem associated with insulin resistance or the metabolic syndrome. We developed a laser-scanning cytometer assay to enable 1,536-well screening and combined the results of the small molecules screen with an RNAi database based on lipid storage. Exo1 identified in the primary screen (AID 1519) and several analogs were measured in the lipid storage assay as 24-point concentration-response curves to confirm potency and SAR.
We dispensed 4 uL of cells at 1.25 x 10^6 cells/mL into LoBase Aurora COC 1,536-well plates (black walled, clear bottom) with a bottle-valve solenoid-based dispenser (Aurora) to obtain 5,000 cells/well. Triacsin C (Sigma-Aldrich T-4540), an inhibitor of long-chain fatty acyl CoA synthetase that blocks synthesis of triglycerides, was used as a positive control for lipid under-storage. A total of 23 nL of compound solution of different concentrations were transferred to the assay plates using a Kalypsys pin tool equipped with a 1,536-pin array containing 10-nL slotted pins (FP1S10, 0.457-mm diameter, 50.8 mm long; V&P Scientific). One microliter of oleic acid (400 uM) was added, and the plate was lidded with stainless steel rubber gasket lined lids containing pinholes. After 18-24 h incubation at 24 degree Celsius and 95% humidity, 4 uL of the dyes BODIPY 493/503 (Molecular Probes) and the Cell Tracker Red CMTPX dye (Molecular Probes) were added to the wells to stain lipid droplets and enumerate cell number, respectively. Fluorescence was detected by excitation of the fluorophores with a 488-nm laser on an Acumen Explorer (TTP Lab Tech). The total intensity in channel 1 (500-530 nm) reflected lipid droplet accumulation. Cells were detected using channel 3 (575- 640 nm) with 5-um width and 100-um depth filters. The ratio of the total intensity in PMT channel 1 over total intensity of channel 3 was also calculated. Percent activity was computed relative to an internal control (100% inhibited lipid droplet deposition due to the presence of 20 uM Triacsin C), which was added to 32 wells/plate.
Potency means the concentration at half of the fitted maximal effect.

Potency, active:
CSCC(=O)NC1CCCc2c1cnn2-c1cc(F)cc(F)c1 (stereo not given) 2500 nM
O=C(CC(O)(C(F)(F)F)C(F)(F)F)Nc1ccc(Cl)c(Cl)c1 9960 nM
CCC(C)N1C(=O)c2ccccc2C1C(=O)NC1CCCCCC1 (stereo not given) 1990 nM
Cc1sc2ncnc(NCC3COc4ccccc4O3)c2c1C (stereo not given) 1990 nM
Cc1cccc(NC(=O)CNC(=O)C23CC4CC(CC(Cl)(C4)C2)C3)n1 3150 nM
CC(C)OC(=O)c1cc2c(ccn2C)n1CC(=O)N(Cc1ccccc1)c1ccccc1 1770 nM
O=C(Nc1ccc(Cl)c(Cl)c1)Nc1ccc(Br)cc1F 8880 nM
COc1ccc(CCNC(=O)CCCCCNc2nc(=S)[nH]c3ccccc23)cc1OC 2500 nM
COc1ccc(CCNC(=O)Cn2nnc(-c3ccc(N4CCOCC4)cc3)n2)cc1OC 44.5 nM
Cc1ccc(C)c(OCc2cc(C(=O)N3CC[C@@H]4CCCC[C@H]4C3)no2)c1 14100 nM
O=C(Nc1ccc(S(=O)(=O)N2CCCC2)cc1)c1ccc(CN2CCc3ccccc3C2)cc1 14100 nM
COCc1ccc(C(=O)NC2CCCc3c2cnn3-c2cc(C)cc(C)c2)s1 (stereo not given) 24.4 nM
CC1CCN(C(=O)C2(NC(=O)Nc3cccc(F)c3)CCCCC2)CC1 7910 nM
COc1ccc(/C=C(\NC(=O)c2cccs2)C(=O)Nc2ccc(C)cc2)cc1OC 141 nM
Cn1nc(CC(=O)Nc2ccc(N3CCN(C(=O)OC(C)(C)C)CC3)cc2)c2ccccc2c1=O 1770 nM
CCCCCCCCCCCCCCCCn1cc[n+](C)c1 3150 nM
O=S(=O)(c1ccccc1C(F)(F)F)N1CCC(n2cnc3ccccc32)CC1 996 nM
CCOc1ccc2nc(NC(=O)CSc3nc(SC)ns3)sc2c1 4450 nM
COc1ccc(CCCc2nnc(SCC(=O)Nc3nc(C)cs3)n2C)cc1C 1410 nM
CCCOc1ccc2oc(=O)c3c(c2c1)CCCN3C(=O)CN1CCN(C(=O)c2ccco2)CC1 1990 nM
Nc1c(C(=O)C2CC2)sc2nc(-c3ccccc3)cc(C(F)(F)F)c12 1580 nM
CCOC(=O)C1CCN(C(=O)C2(NC(=O)Nc3cccc(F)c3)CCCCC2)CC1 3970 nM
COc1ccc(C)cc1NC(=O)C1CCN(S(=O)(=O)c2cccc3cccnc23)CC1 15800 nM
CC(Oc1ccc2oc3ccccc3c2c1)C(=O)NC12CC3CC(CC(C3)C1)C2 (stereo not given) 705 nM
COc1ccc(CCNC(=O)CSc2ccc3ccccc3c2)cc1OC 1410 nM
CCOc1ccc(CCNC(=O)COC(=O)c2cccs2)cc1OCC 3150 nM
O=C(NC1CCCc2c1cnn2-c1ccc(F)cc1F)c1cnccn1 (stereo not given) 445 nM
CCOC(=O)C1CCN(C(=O)C2(NC(=O)Nc3ccccc3C)CCCCC2)CC1 2500 nM
COC(=O)c1ccccc1NC(=O)c1ccc(F)cc1F 1410 nM [activator]

Activity change, negative = inhibition, inactive:
CCc1ccc(CN(C)C(=O)c2ccc3c(=O)n4c(nc3c2)CCC4)cc1 5.52%
O=C(NCc1ccccc1)NC1(C(=O)N2CCCC2)CCCCC1 -14.5%
O=C(Nc1ccc(N2CCOCC2)cc1N1CCOCC1)c1ccc(Br)cc1 0%
CCN1CCCC1CNC(=O)C(=O)NCCc1ccc(OC)c(OC)c1 (stereo not given) 33.3%
COc1ccc(CCNC(=O)CSC2=NS(=O)(=O)c3ccccc3N2)cc1OC 8%
Cc1ccc(NCc2ccc(O)c3ncccc23)cc1 11%
Cc1ccc(-c2noc(C3CCCN(C(=O)c4ccccc4Br)C3)n2)cc1 (stereo not given) -18.5% [at 30.7 µM]
CCn1c(Cc2ccc(OC)cc2)nnc1SCC(=O)Nc1cccc(C(=O)OC)c1 -19.6%
COc1ccc(CCNC(=O)c2ccccc2-c2ccccc2C(=O)O)cc1OC 17.3%
COc1ccc(CCNC(=O)CSc2nnc(CNc3ccc(Cl)cc3)o2)cc1OC 0.667%
CCOc1ccc(CCNC(=O)COC(=O)c2cccc(S(=O)(=O)N3CCCCC3)c2)cc1OCC -7.33%
